From the supplement of paper PMC3334620
Over roughly 33,000 sequences, “E-score (-0.5 to 0.5)” has its median near -0.054; the highest 2% begin near 0.39. The full list was thinned out, with the highest values kept by preference.

target: Ylr278c (UniProt Q05854); experiment: PBM E-score (8-mer binding enrichment) (E-score (-0.5 to 0.5)); higher = stronger / more preferred TF binding; details: protein concentration: 200 nM; construct: GST-DNA-binding domain
Experimental: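 Universal 'all 10-mer' protein binding microarrays (Agilent AMADID 015681) probed with GST-tagged S. cerevisiae TFs (full-length or DBD) made by in vitro transcription/translation (PURExpress), about 100-200 nM. Bound TF was detected with fluorescent anti-GST. Each ungapped 8-mer (which stands for itself and its reverse complement) is scored by the PBM enrichment score (E-score), a modified Wilcoxon-Mann-Whitney statistic from -0.5 to +0.5, computed with the Universal PBM Analysis Suite. Scale: above 0.35 generally sequence-specific binding.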

Chain of UniProt Q05854 (Q05854 whole entry, the tested form may be a part): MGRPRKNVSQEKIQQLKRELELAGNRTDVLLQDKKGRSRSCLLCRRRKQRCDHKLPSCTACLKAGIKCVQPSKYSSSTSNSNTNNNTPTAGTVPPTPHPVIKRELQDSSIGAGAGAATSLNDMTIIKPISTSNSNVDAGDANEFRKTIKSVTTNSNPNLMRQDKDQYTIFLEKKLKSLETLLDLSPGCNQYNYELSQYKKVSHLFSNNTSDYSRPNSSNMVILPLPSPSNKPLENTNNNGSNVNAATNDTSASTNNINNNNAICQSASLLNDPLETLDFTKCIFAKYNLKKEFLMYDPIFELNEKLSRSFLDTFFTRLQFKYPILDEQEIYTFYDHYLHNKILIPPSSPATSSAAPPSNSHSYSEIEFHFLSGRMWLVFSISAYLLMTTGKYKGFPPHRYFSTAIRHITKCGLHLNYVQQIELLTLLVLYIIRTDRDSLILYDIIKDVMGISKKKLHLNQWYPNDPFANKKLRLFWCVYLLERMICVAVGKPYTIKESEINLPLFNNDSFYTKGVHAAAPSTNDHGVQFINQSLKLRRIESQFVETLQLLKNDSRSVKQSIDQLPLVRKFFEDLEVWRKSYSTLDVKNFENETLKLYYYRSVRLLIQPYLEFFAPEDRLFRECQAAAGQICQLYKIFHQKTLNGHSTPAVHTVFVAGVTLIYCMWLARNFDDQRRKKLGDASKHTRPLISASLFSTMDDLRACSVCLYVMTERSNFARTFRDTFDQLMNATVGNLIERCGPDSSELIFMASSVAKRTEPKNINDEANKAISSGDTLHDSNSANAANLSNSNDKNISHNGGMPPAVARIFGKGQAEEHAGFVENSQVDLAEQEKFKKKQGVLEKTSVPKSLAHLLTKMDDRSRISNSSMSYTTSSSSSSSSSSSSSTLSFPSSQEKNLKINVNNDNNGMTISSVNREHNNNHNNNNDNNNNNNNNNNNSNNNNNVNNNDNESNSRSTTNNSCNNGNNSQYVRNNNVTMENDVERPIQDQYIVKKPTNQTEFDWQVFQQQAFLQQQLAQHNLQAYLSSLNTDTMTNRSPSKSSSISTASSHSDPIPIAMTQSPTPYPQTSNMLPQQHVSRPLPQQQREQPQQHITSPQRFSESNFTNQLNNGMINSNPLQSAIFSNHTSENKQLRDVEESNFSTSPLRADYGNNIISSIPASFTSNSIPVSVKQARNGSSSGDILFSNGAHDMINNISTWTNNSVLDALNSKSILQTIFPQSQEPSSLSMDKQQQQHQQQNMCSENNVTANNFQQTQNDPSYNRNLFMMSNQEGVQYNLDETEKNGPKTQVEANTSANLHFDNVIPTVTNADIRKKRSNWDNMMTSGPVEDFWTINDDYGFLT

Row | Sequence | PBM E-score
1 | GACGGTAA | 0.127
2 | CGACTCCC | 0.0244
3 | GGTCCAAC | 0.00905
4 | AACTTATA | 0.0873
5 | AACCGTGA | -0.0334
6 | TCCCTGAA | -0.217
7 | AAACTCCG | 0.496
8 | AGCGGAAT | 0.385
9 | CGAACTCG | 0.0307
10 | AAGCCCAG | -0.143
11 | AATGCCGT | 0.381
12 | AGTCCTAA | -0.163
13 | AGATCGGA | 0.43
14 | CAGGAGAG | -0.205
15 | GGGAGACC | -0.0886
16 | CCAGCTAG | -0.391
17 | GGAACTCA | 0.189
18 | GAGTTCAC | 0.0107
19 | TACCCGCA | 0.157
20 | CGCTCTAG | -0.113
21 | CAGGAGTC | 0.055
22 | CAGCACCC | -0.0668
23 | AGCTCCGC | 0.436
24 | CGTGAATA | -0.00311
25 | ACAGCAGC | -0.191

Row | Sequence | PBM E-score
26 | CGCTCCCG | 0.115
27 | AACCCCCG | 0.26
28 | GAATGCGC | 0.182
29 | AAGCGTTG | -0.256
30 | AATCTCCC | 0.0563
31 | GCTTTCCA | -0.0584
32 | ATTCCGAG | 0.445
33 | GTGGCCTA | -0.135
34 | CAACTCGC | -0.0405
35 | AATTTCCG | 0.448
36 | CTGAACCC | -0.0929
37 | GCGTCGAA | -0.0135
38 | CAAAGCGG | 0.175
39 | CTCCGTGC | 0.416
40 | GCAGTCGA | -0.0263
41 | CCCCGTGC | 0.295
42 | CCCTAGCG | -0.352
43 | AAATGTGA | -0.146
44 | AGGAGCAG | -0.00465
45 | CTCTCTTA | -0.169
46 | ATAACTTG | -0.14
47 | CCCTCCAA | -0.119
48 | ATTGCTCC | 0.256
49 | AGTCCGTG | 0.343
50 | TCCCGGAA | 0.44

Row | Sequence | PBM E-score
51 | ACCCCGGC | 0.355
52 | CATTGTCC | 0.314
53 | AGGGTGCC | -0.211
54 | ACGATGGC | -0.144
55 | CCGGATCG | 0.396
56 | CTCTGATC | -0.271
57 | TTCCGAAA | 0.43
58 | GGGAGAGA | -0.201
59 | AAATCCGA | 0.449
60 | ATCCCCGG | 0.425
61 | ACGCCGCT | 0.224
62 | ACTCATGG | -0.191
63 | ACCCGGAG | 0.46
64 | GTGTCCGA | 0.374
65 | CCTGAAGA | -0.0995
66 | ACTCCGCG | 0.462
67 | AAGCTTGA | -0.0383
68 | AGGAGAAG | -0.151
69 | TCCAAACA | -0.094
70 | GAGAGTTA | -0.158
71 | AGGAGGAG | -0.212
72 | CATGCCGG | 0.368
73 | GTCAGCAA | -0.18
74 | ATACCCCC | 0.0218
75 | ATCCAGTA | -0.111

Row | Sequence | PBM E-score
76 | GTGCCTTA | -0.129
77 | CCTCGGCA | 0.25
78 | GGGAGTCA | -0.00639
79 | CTCCTCAC | -0.185
80 | ACTCGGAA | 0.398
81 | CTGAGCGC | -0.145
82 | GTGCTCAA | -0.104
83 | ATTGGACG | -0.00534
84 | CATCAGTA | -0.233
85 | GGACTGAC | -0.0427
86 | ACGACACC | 0.0263
87 | ATGCAGCG | 0.0411
88 | ATCCTCAG | 0.0306
89 | GATCCAGC | 0.0556
90 | TCCGGGCA | 0.406
91 | CTCAGAAA | -0.257
92 | CGACCGGA | 0.409
93 | ACAATCGA | -0.178
94 | CGTCGTTC | 0.137
95 | CTCGGAAA | 0.374
96 | TCCGCGAA | 0.343
97 | GGTTAGAA | -0.15
98 | ACCGGGAT | 0.388
99 | TTCCGCAA | 0.298
100 | GCCGGCCC | 0.248

Row | Sequence | PBM E-score
101 | CCGGAAAC | 0.404
102 | CCGATTTC | 0.303
103 | ACATCCGA | 0.356
104 | ATTTTCCC | 0.063
105 | CGCATAAC | -0.0515
106 | CGGAAATC | 0.41
107 | AAAGCGAC | 0.031
108 | GTACCGGA | 0.415
109 | AAATCGGA | 0.43
110 | GACCCCGC | 0.247
111 | AAGCGAAG | -0.0624
112 | ACCGACAA | 0.199
113 | TAAGAGGA | -0.0178
114 | GGCCGCAC | 0.23
115 | CGAGAATA | 0.0398
116 | GTATGCGA | -0.0635
117 | ACCCGGTC | 0.202
118 | AAATTCCA | 0.115
119 | GTCAACAA | -0.23
120 | CAGAGACG | -0.0283
121 | CGGAGCAC | 0.391
122 | AGGAACAG | -0.279
123 | AACTCCCA | 0.155
124 | ACCTCCGA | 0.454
125 | ACCTACAA | -0.178

Row | Sequence | PBM E-score
126 | AATGCCGC | 0.352
127 | CCGAGGAG | 0.183
128 | AGGAGTCC | 0.13
129 | CATCCGTA | 0.183
130 | ACGGAGTA | 0.452
131 | GGACTTAC | 0.305
132 | TAGTAGCA | -0.0836
133 | AGGACTTC | -0.0413
134 | ACCAGATA | -0.0605
135 | AAGACAGC | -0.0488
136 | AAGACGTA | -0.154
137 | CTCCGCGC | 0.429
138 | AACGGAAG | 0.0937
139 | TGTGTCAA | -0.227
140 | CTACGGAA | 0.197
141 | CCCGGAAG | 0.39
142 | GGCGCATA | 0.0769
143 | GCCGGAAC | 0.432
144 | CACCGGGC | 0.304
145 | ACGGACGA | 0.177
146 | AGGTCCAG | -0.113
147 | GTCTGCGA | -0.207
148 | CAGGAGTA | -0.0482
149 | AAAGAGTG | -0.158
150 | GGGCCGTA | 0.0879

Row | Sequence | PBM E-score
151 | CTCCGAGA | 0.452
152 | AAAACTCC | 0.386
153 | CCAGCTCC | 0.22
154 | ATGTCGGG | 0.222
155 | GGGAGGTA | -0.0269
156 | CGTCTGGA | -0.166
157 | GACAGGGC | -0.0701
158 | AGGAGGTA | -0.0558
159 | CGGATTAG | 0.299
160 | TAAGAGTA | -0.0846
161 | ACCCGGCG | 0.258
162 | AAAAGATC | -0.0655
163 | CAGTTCCG | 0.348
164 | AATACCGG | 0.416
165 | CATGTCCG | 0.384
166 | CTCCGATC | 0.46
167 | ACCAGGGC | -0.178
168 | ATCCGACC | 0.234
169 | CTTCGCAC | -0.164
170 | ACCCCGGA | 0.445
171 | CGGACTTC | 0.473
172 | CCGGAGGC | 0.433
173 | AACCCGGC | 0.313
174 | CACGGAGG | 0.394
175 | CGAGCGGA | 0.381
